Compound activity: PubChem, National Center for Advancing Translational Sciences (NCATS)
IL1B secr inh: inflammasome signaling inhibition, IL-1 beta readout; THP-1 LPS/ATP IL-1B secretion, AlphaLISA, 16 h; stronger effect = lower value; activity change, % at 57.5 µM; 360,000 compounds, 4.7% hits; AID 743279; in the data active = activity change below about -50%; inconclusive = mostly about -30% to -49%; also: % is scaled to controls: 0 for no effect and ±100 for the full control effect
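Secreted IL-1B measured by AlphaLISA bead assay after 16 h compound exposure of THP-1 cells; compounds (final up to 57.5 uM) added 1 h before LPS (250 ng/mL) and ATP (1.25 mM) stimulation; lower signal means less secretion.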
ATXN2 expr inh: reduces ATXN2 reporter expression in HEK-293 cells; HEK-293 ATXN2-luciferase reporter, luminescence, 24 h; Potency, µM (doses to about 57 µM), inactives show at the top dose activity change, negative = inhibition, most hits filed as inhibitors; 360,000 compounds, 0.72% hits; also: potency is read from the fitted curve at half-maximal effect; % is scaled to controls: 0 for no effect and ±100 for the full control effect; nearly all actives have a fitted effect of over 55% in size
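qHTS (up to 57 uM final) was run with 24 h compound exposure of reporter cells at 37 °C. Each well was multiplexed: SteadyGlo luminescence measured ATXN2-luciferase expression after a fluorogenic Gly-Phe-AFC viability readout (25 uM final).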
SW480 rerep: induces DNA re-replication in SW480 colon adenocarcinoma cells | Potency, µM (series often up to 46.1 µM), for the others: top-dose re-replication activation, hits mostly activators | SW480 DNA re-replication, Hoechst DNA content imaging, 48 h | 340,000 compounds, 1.8% hits; also: potency is read from the fitted curve at half-maximal effect; % of control where 0% means no effect; nearly all actives have a fitted effect of over 55% in size
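Hoechst fluorescence of nuclei (405 nm excitation, 500-530 nm emission) measured by plate-scanning imager after 48 hr compound exposure at 37 C; re-replication scored as increased number of nuclei with elevated intensity.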
ATXN viability: cell viability loss in ATXN counter-screen. S2 cells (HEK-293 line with an ATXN2-luciferase reporter) viability, CellTiter-Fluor protease fluorescence, 24 h. Potency, µM (doses to about 56.7 µM), usual class: cytotoxic. 400,000 compounds, 0.49% hits. AID 651635; also: potency is read from the fitted curve at half-maximal effect; nearly all actives have a fitted effect of over 40% in size
PINK1 modulator: PINK1 expression modulation | PINK1 immunofluorescence, high-content cytometry, 24 h | 410,000 compounds, 0.2% hits | Potency, µM (titrated, usually from 76.6 µM), without a hit: at the top dose activation (PINK1 increase), usual class: activators | AID 624263; active = well fitted activation curve with a large enough effect; inconclusive = small, poorly fitted or top-dose-only effect; cell line not stated here; also: potency is read from the fitted curve at half-maximal effect; % of control where 0% means no effect; nearly all actives have a fitted effect of over 65% in size
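Decision-based qHTS: stable cells, 24 h exposure to five compound concentrations, CCCP as control. Fixed cells stained for PINK1 plus nuclear, mitochondrial and cell markers, cytometer read.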
MCF10A rereplic: DNA re-replication induction in MCF 10a cells; MCF 10A DNA re-replication, Hoechst nuclear intensity, 48 h; Potency, µM (series often up to 46.1 µM), inactives show at the top dose activity, positive = re-replication, most hits filed as activators; 350,000 compounds, 2.9% hits; AID 624296; also: potency is read from the fitted curve at half-maximal effect; % of control where 0% means no effect; nearly all actives have a fitted effect of over 50% in size
Starred values were filed as active, the others as inactive; i = inactive; ? = inconclusive; · = no result shown; [ ] = another dose, or the depositor's remark. In the library only some 7.1% were active in any assay of this set; here they are far more common. Unless noted, calls follow the shape of the dose curve; as a rule, active = well fitted curve in the direction sought with a large enough effect; inconclusive = small, poorly fitted or top-dose-only effect, or another doubt; inactive = no such curve, though single readings can be large; an effect the other way counts as inactive or inconclusive.

SMILES	IL1B secr inh	ATXN2 expr inh	SW480 rerep	ATXN viability	PINK1 modulator	MCF10A rereplic
COC(=O)c1cc(NC(=O)c2ccc(Cn3cc(Cl)cn3)o2)cc(C(=O)OC)c1	-8.9	?	0.1%	20µM*	0.4%	?
NC(=O)c1ccsc1NC(=O)c1ccc(N2CCCC2=O)cc1	-56.3*	·	-13.3%	i	0.9%	-2.0%
CCn1nc(NC(=O)c2cccnc2)c2cc3cccc(C)c3nc21	-5.5	-6.8%	?	i	4.6%	7.08µM*
COc1ccc(C2CC(c3ccccc3)=NN2C(=O)COC(=O)C2(C)CC2(Cl)Cl)cc1 (configuration not stated)	-68.1*	-30.3%	7.7%	i	3.4%	6.7%
Cc1ccc2ccc(Cl)cc2n1	·	17.0%	·	i	·	·
COc1ccc(OC)c(C(C[N+](=O)[O-])c2c(C)cc3ccccn23)c1 (configuration not stated)	0.0	?	?	?	1.6%	?
O=[N+]([O-])c1ccc(N/N=C/c2ccc(OCc3cccc4ccccc34)cc2)nc1	14.0	18.6%	20.6µM*	·	?	?
CN(CC(=O)Nc1cccc(S(=O)(=O)NC2=NCCC2)c1)Cc1ccccc1Cl	1.3	2.5%	-22.7%	i	-0.3%	26.8%
O=C(NCCN1CCCC1)C(c1ccccc1)c1ccccc1	-25.2	29.4%	?	i	1.3%	23.1µM*
O=C(c1ccccc1)C1OC1C(=O)c1ccccc1 (configuration not stated)	-95.7*	8.9%	14.6µM*	?	5.9%	9.2µM*
COc1ccccc1N(CC(=O)N1CCCCCC1)S(C)(=O)=O	5.2	1.1%	?	i	-3.7%[38.3 µM]	0.326µM*
O=C(Cn1nc(-c2ccccc2)c2ccccc2c1=O)Nc1ccc(O)cc1	2.9	·	2.7%	i	-0.3%	-1.5%
Cc1ccn2c(=O)cc(COc3cccc(NC(=O)Nc4cccc(Cl)c4C)c3)nc2c1	·	·	·	·	0.1%	·
CN(C)CCCN(C(=O)c1ccco1)c1nc2ccc(Br)cc2s1	-70.1*	25.1µM*	?	?	-0.1%	-1.3%
COc1ccc(/C=C/C(=O)c2c(O)c(OC)c3occc3c2OC)cc1OC	·	·	·	·	0.0%	·
CC(C)OCCCNC(=O)Cc1ccc(NC(=O)N2CCCCc3ccccc32)cc1	·	7.7%	·	i	-0.7%	·
O=S(=O)(Nc1nc(SCc2ccc(Cl)cc2)n[nH]1)c1ccc(F)cc1	-59.2*	7.1%	2.0%	i	-1.2%	10.4%
CCN(CC)CCn1c2c(c(SCC(=O)Nc3cccc4ccccc34)nc1=O)CCCC2	-65.6*	10.0%	-0.1%	i	-0.6%	-1.1%
O=C(Nc1ccncc1)Nc1ccccc1Cl	-0.4	5.9%	-20.2%	i	-0.7%	-6.6%
COc1ccccc1OCCSc1nc2ccccc2c(=O)[nH]1	-0.3	0.0%	-0.1%	i	-3.8%[38.3 µM]	20.6µM*
O=C1NC(=O)/C(=C/c2ccc(-c3cc(C(=O)O)ccc3Cl)o2)S1	-11.1	·	-1.9%	i	1.9%	?
CC(C)CCOC(=O)C[N+](C)(C)CCOC1CC2CCC1(C)C2(C)C (configuration not stated)	-20.8	?	-1.2%	i	6.5%	16.4µM*
O=S(=O)(c1ccc(Oc2ccccc2)cc1)N1CCOCC1	0.3	1.9%	-0.5%	i	-4.4%[38.3 µM]	-5.2%
Cc1ccc(Nc2c(-c3ccc(C)s3)nc3cccc(C)n23)cc1	·	·	·	·	1.9%	·
Cc1ccc(S(=O)(=O)N(CCCN2CCCC2=O)Cc2cc3c(C)ccc(C)c3[nH]c2=O)cc1	-1.8	-8.9%	0.4%	i	-0.7%[38.3 µM]	1.5%
